In PubChem BioAssay AID1851 (National Center for Advancing Translational Sciences (NCATS), 2009):
Several values for one entry are separate records, joined by “and”; a condition that tells them apart may be missing. Equal entries are not always repeated. Out of some 16,000 compounds screened, about 5,800 (36%) were called active. Not shown: some 23% with an inconclusive outcome. Some of the results follow. Values without a mark were called inactive. Calls come from the whole dose curve; as a rule, active = well fitted curve in the direction sought with a large enough effect; inconclusive = small, poorly fitted or top-dose-only effect, or effect the other way; inactive = no such curve, though single readings can be large or run the other way.

Molecular target: Cytochrome P450 2C19 (Homo sapiens) (UniProt P33261)
Assay: Cytochrome panel assay with activity outcomes
Settings: recombinant CYP, pro-luciferin dealkylation, luminescence, p450-cyp2c19; series mostly up to 57.1 µM; activity, negative = inhibition: at the top concentration
% is set by controls: 0 for no effect and ±100 for the full control effect.

Cytochrome P450 2C19 (Homo sapiens), sequence (P33261 whole entry, looked up): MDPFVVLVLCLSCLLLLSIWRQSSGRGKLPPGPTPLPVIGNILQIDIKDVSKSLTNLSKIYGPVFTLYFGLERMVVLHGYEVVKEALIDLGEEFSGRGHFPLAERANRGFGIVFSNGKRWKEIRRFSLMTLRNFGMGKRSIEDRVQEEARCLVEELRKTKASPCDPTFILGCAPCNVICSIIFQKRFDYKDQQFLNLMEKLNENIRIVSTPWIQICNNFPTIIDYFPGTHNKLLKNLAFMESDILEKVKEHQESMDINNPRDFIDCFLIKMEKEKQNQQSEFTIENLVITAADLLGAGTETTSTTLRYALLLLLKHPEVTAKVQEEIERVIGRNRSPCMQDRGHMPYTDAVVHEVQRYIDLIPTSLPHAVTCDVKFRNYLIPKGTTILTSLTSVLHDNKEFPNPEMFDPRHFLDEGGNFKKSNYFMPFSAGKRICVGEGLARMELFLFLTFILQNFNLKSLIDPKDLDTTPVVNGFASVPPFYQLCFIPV

| Structure (SMILES) | AC50 | activity, negative = inhibition |
| --- | --- | --- |
| CCc1nnc(NC(=O)CCC(=O)NCc2ccccc2OC)s1 | – | 13.2% |
| CCN(CC)C(=O)Cn1cnc([N+](=O)[O-])n1 | – | -10.4% |
| CCCCNS(=O)(=O)c1ccc(OC)c(Cl)c1Cl | 0.794 µM (active) | – |
| O=C(Nc1ccccc1Cl)c1ccccc1Cl | 20 µM (active) | – |
| CCOc1[nH]n(-c2ccccc2)c(=O)c1C=Nc1ccc(Cl)cc1 | 8.91 µM (active) | – |
| NCCCCCc1nnc(SCc2ccc(Cl)cc2Cl)o1 | 5.62 µM (active) | – |
| CC(C)CCNC1=NCCCCC1 | – | -8.88% |
| Br/C(=N\Nc1nn[nH]n1)c1ccncc1 | – | 22.2% [at 11.4 µM] |
| COc1cc(OC)c(C2C(C(=O)Nc3ccc(C)cc3C)=C(C)Nc3ncnn32)cc1OC (stereo not given) | – | -25.1% |
| C=CCNC(=O)c1cccn1-c1ccsc1C(=O)OC | – | -9.71% |
| Cc1cnc(CNc2nc(-c3ccccc3Cl)nc3ccccc23)cn1 | – | -44.4% |
| COCCN(C(=O)c1ccco1)c1nnc(-c2ccc(OC)cc2)s1 | 15.8 µM (active) | – |
| N#Cc1cccc(NC(=O)N2CC[C@@]3(CCCN(C(=O)c4ccncc4)C3)C2)c1 | – | -19.1% |
| c1ccc(Nc2ncnc3ccc(-c4cccnc4)cc23)cc1 | – | -45.8% |
| COc1ccc(C(=O)N/N=C(\C)Cn2nc([N+](=O)[O-])cc2C)cc1 | – | -29% |
| COc1ccc(NC(C)=O)cc1NC(=O)CN1CCN(C2c3ccccc3-c3ccccc32)CC1 | 2.51 µM (active) | – |
| CCCCOc1ccc(CC(=O)NO)cc1 | – | -1.35% [at 25.6 µM] |
| COc1ccc2[nH]cc(CCNc3ncnc4ccc(-c5ccc6c(c5)OCO6)cc34)c2c1 | 1.58 µM (active) | – |
| COC(=O)c1cc(OC)c(OC)cc1NC(=S)N1CCCCC1 | 6.31 µM (active) | – |
| C/C(CCN1CCCCc2nc(C)c(C)cc21)=N\O[C@@H](C)c1cn([C@H](CO)Cc2ccccc2)nn1 | – | -12.5% [at 11.4 µM] and 36.9% [at 11.4 µM] |
| CCC[C@@H]1C[C@@]1(CCC)C(NC(=O)OCc1ccccc1)c1ccc(-c2ccccc2)cc1 (stereo not given in full) | 1.26 µM (active) | – |
| CC(=O)c1cnc2cc(C)nn2c1C | – | 16.8% |
| O=C1c2c(O)cc(O)cc2O[C@@H](c2ccc(O)c(O)c2)[C@H]1O | – | -32.5% |
| CC(C)(C)c1[nH]nc2c1C(c1ccc(OC(=O)c3ccco3)cc1)C(C#N)=C(N)O2 (stereo not given) | – | -28.5% |
| COc1ccccc1CN1CCC2(CC1)CCN(C(=O)c1c(C)noc1C)CC2 | – | 41.5% |

| Structure (SMILES) | AC50 | activity, negative = inhibition |
| --- | --- | --- |
| COc1cc(C)nc(N2CCCC(C(=O)Nc3cc(Cl)ccc3OC)C2)n1 (stereo not given) | 0.126 µM (active) | – |
| O=C(COc1cccc(NC(=O)c2cccc([N+](=O)[O-])c2)c1)c1ccc(Br)cc1 | 1.26 µM (active) | – |
| N#C/C(=C\c1ccc(O)c(O)c1)C(=O)NCCCc1ccccc1 | 10 µM (active) | – |
| CN1CCCC2(CCN(C(=O)c3cccn3C)CC2)C1 | – | -6.51% |
| O=C(N/N=C/C1C(c2ccccc2)C1(Cl)Cl)c1cccc(Br)c1 (stereo not given) | 7.08 µM (active) | – |
| CC(C/C=N/NC(=O)COc1cc(Cl)ccc1Cl)c1ccccc1 (stereo not given) | 0.447 µM (active) | – |
| CCOC(=O)c1nnn(-c2nc(OC)nc(N3CCCCC3)n2)c1-c1ccccc1 | 7.94 µM (active) | – |
| COc1ccc(CC(=O)N2CCN(c3ccc(C4=NNC(=O)CC4C)cc3)CC2)cc1 (stereo not given) | – | -18.7% |
| O=c1cnc2cnc(Nc3ccccc3)nc2n1C[C@H]1CCCO1 | – | -34.8% |
| CS(=O)(=O)N1CCC2(CCN(Cc3ccncc3)CC2)CC1 | – | -33.9% |
| CN(Cc1ccco1)c1cc(-c2ccc3c(c2)OCO3)ncn1 | 10 µM (active) | – |
| CCCN(CCC)CCNC(=O)C1CCCN(S(=O)(=O)c2ccc3c(c2)oc(=O)n3C)C1 (stereo not given) | – | 22.6% |
| COCC(=O)N1CCC2(CCCN(c3cccc(-c4ccccc4)c3)C2)CC1 | 15.8 µM (active) | – |
| Cn1cccc1C(=O)N1CCC2(CCN(C(=O)Nc3ccccc3)CC2)CC1 | – | -13.8% |
| COc1ncc2nc(-c3ccccc3)c(=O)n(-c3ccccc3)c2n1 | – | -27.6% |
| CN(C)CCNC(=O)C(C(=O)c1ccc(F)cc1)n1ccccc1=O (stereo not given) | – | -7.72% |
| Cc1ccccc1-c1nc(Nc2ccncc2)c2ccccc2n1 | – | -38% |
| Cc1cc(N(CN2CCCC2=O)C(=O)c2ccc(F)cc2)no1 | – | -20.2% |
| O=C(c1ccccc1)c1c[nH]c(C(=O)NCc2cccnc2)c1 | 14.1 µM (active) | – |
| O=C(Nc1cccc(Cl)c1)N1CCN2C(=O)c3ccccc3C12c1ccccc1 (stereo not given) | 2.24 µM (active) | – |
| CCc1ccc(N(C(=O)c2snc(C(N)=O)c2N)C(C(=O)NCCC(C)C)c2c[nH]c3ccccc23)cc1 (stereo not given) | 2.24 µM (active) | – |
| Cc1ccccc1-c1cncnc1NCc1ccccc1 | 2 µM (active) | – |
| N#Cc1c[nH]n2c(=O)c3c(nc12)CCCC3 | – | -4.58% |
| O=C1c2ccccc2C(=O)N1CC(=O)N1c2ccccc2CCc2ccccc21 | 1.41 µM (active) | – |
| Cc1cccc2c(SCC(=O)NCC3CCCO3)nc(-c3ccc(F)cc3)nc12 (stereo not given) | 1.26 µM (active) | – |

| Structure (SMILES) | AC50 | activity, negative = inhibition |
| --- | --- | --- |
| COC(Cn1c(C)c(C(C)=O)c(C(C)=O)c1C)OC | – | 2.91% |
| O=C(O)c1ccccc1C(=O)NNc1ccc(F)cc1 | – | -84.8% |
| Cc1ccc(N(C(C)C(=O)Nc2cc(Cl)ccc2Oc2ccccc2)S(C)(=O)=O)cc1 (stereo not given) | 1.41 µM (active) | – |
| CCCCCn1c(=O)c(C(=O)c2ccccc2)nc2ccccc21 | 2 µM (active) | – |
| CCOc1ccc(C(=O)Nc2cnn(Cc3ccc(Cl)c(Cl)c3)c2)cc1 | 3.55 µM (active) | – |
| CC(C)n1nnnc1SCC(=O)c1ccc2c(c1)OCCO2 | 10 µM (active) | – |
| COCC(=O)N1CCC2(CC1)CCN(C(=O)Nc1ccc(OC)cc1)CC2 | – | -5.31% |
| COc1ccc(-n2c(=O)c(CCc3ccccc3)nc3cnc(OC)nc32)cc1 | 6.31 µM (active) | – |
| CCOC(=O)C1(C(=O)O)NC(=O)CC1c1ccccc1 (stereo not given) | – | -18.1% |
| Cc1cc(NCc2ccccn2)ccc1Br | 2.82 µM (active) | – |
| CCNc1ncc2nc(-c3ccccc3)c(=O)n(CCC#N)c2n1 | – | -3.99% |
| C=CCNc1sc(C(=O)c2ccc(C)cc2)c(N)c1C#N | 7.08 µM (active) | – |
| O=C(c1cc(C(F)(F)F)cc(C(F)(F)F)c1)N1CCC[C@@]2(CCN(c3ncccn3)C2)C1 | – | 3.94% |
| O=c1c(-c2ccc(F)cc2)nc2cncnc2n1-c1ccccc1 | – | -41.3% |
| CCN(CC)CCNC(=O)C(C)c1nn(C)c(=O)c2ccccc12 (stereo not given) | – | -28% |
| O=C(O)[C@@H]1CS[C@@]2(CCCN(Cc3ccccc3)C2)N1 | – | 7.34% [at 11.4 µM] |
| Cc1[nH]c2ccccc2c1/C=C(\C#N)C(=O)NC(C)c1ccccc1 (stereo not given) | 11.2 µM (active) | – |
| O=C(O)c1cccc(OCCO)c1 | – | 13.7% [at 11.4 µM] |
| O=C(CCN1CCc2ccccc2C1)Nc1ccc(F)cc1 | 7.94 µM (active) | – |
| COc1ccc(-c2nc(C(=O)N3CCN(C)CC3)sc2-c2ccc(OC)cc2)cc1 | – | -28.6% |
| OCCN1CCN(CCOc2cccc(Cl)c2)CC1 | – | 28.5% |
| CCCC/C=C/C(NC(=O)c1cccs1)c1ccccc1 (stereo not given) | 1.58 µM (active) | – |
| CCN(CC)CC[n+]1ccc2c(C)c3[nH]c4ccc(O)cc4c3c(C)c2c1 | – | 42.4% [at 11.4 µM] |
| COc1ccc(S(=O)(=O)NC2(C(F)(F)F)N=C3SCCN3C2=O)cc1 (stereo not given) | 22.4 µM (active) | – |
| COC(=O)C/C=C1\c2ccccc2[C@H](OC)[C@H]1C | – | 23.9% [at 11.4 µM] |

| Structure (SMILES) | AC50 | activity, negative = inhibition |
| --- | --- | --- |
| COc1ccc(O[C@H]2C=C[C@@H](c3ccccc3)O[C@@H]2CON=C(C)C)cc1 | – | -28.2% [at 11.4 µM] |
| COc1ccccc1CN1CCCC2(CCN(C(=O)c3c(C)noc3C)CC2)C1 | – | -37.8% |
| O=[N+]([O-])c1ccc(Cl)c(/C=N/N2CCN(Cc3ccccc3)CC2)c1 | 17.8 µM (active) | – |
| Cc1cc(C)c(NC(=O)C2CCCN2C)c(C)c1 (stereo not given) | – | -28.8% |
| Cc1cnc(CNc2cc(-c3cccc(C#N)c3)ncn2)cn1 | – | -15.2% |
| C[C@]1(c2ccccc2)O[C@@H]2C[C@@H]3[C@@H]4CCC5=CC(=O)C=C[C@@]5(C)[C@]4(F)[C@H](O)C[C@]3(C)[C@@]2(C(=O)CO)O1 | – | -7.02% [at 11.4 µM] |
| CCOC(=O)[C@]1(CC(=O)O)CCCC1=O | – | 5.42% [at 11.4 µM] |
| CCNc1ncc2nc(-c3ccccc3)c(=O)n(CCc3ccccc3)c2n1 | 1 µM (active) | – |
| CCOC(=O)Cn1c(CN(Cc2ccccc2)Cc2ccccc2)nc2c1c(=O)[nH]c(=O)n2C | 15.8 µM (active) | – |
| COc1ccccc1C1CC(c2c(-c3ccccc3)c3cc(Cl)ccc3[nH]c2=O)=NN1S(C)(=O)=O (stereo not given) | 3.16 µM (active) | – |
| CCOCC(=O)Nc1cc(C(=O)Nc2ccccc2)ccc1Cl | 10 µM (active) | – |
| c1cncc(CNc2ccnc(-c3ccc4c(c3)OCO4)n2)c1 | 5.01 µM (active) | – |
| Cn1c2c(c(=O)n(C)c1=O)[C@@H]1c3c(ccc4ccccc34)OC[C@@H]1CO2 | 14.1 µM (active) | – |
| O=C(c1cccc(F)c1)N1CCC2(CCCN(c3ccccc3)C2)CC1 | 5.01 µM (active) | – |
| CS(=O)(=O)N1CCC[C@@]2(CCN(C(=O)Nc3cccc(F)c3)C2)C1 | – | -16.4% |
| Clc1cccc(Nc2nnc(-c3ccccc3)c3ccccc23)c1 | 0.794 µM (active) | – |
| CS(=O)(=O)c1nc(-c2ccccc2)cc(-c2ccccc2)c1C#N | 0.794 µM (active) | – |
| CCOC(=O)c1nnc(-c2ccccc2)nc1NCc1ccccc1 | 25.1 µM (active) | – |
| O=C1C(Cc2ccccc2)NC(=S)N1c1ccccc1 (stereo not given) | 3.16 µM (active) | – |
| CC1=NN(c2ccccc2)C(=O)/C1=C\c1c(C)[nH]n(-c2ccccc2)c1=O | – | -3.54% |
| CCCCn1c(SCC(N)=O)nc2ccc(N3CCOCC3)cc2c1=O | – | -12.8% |
| C[C@](N)(Cc1ccc(O)c(O)c1)C(=O)O | – | 26% |
| COc1c2ccoc2nc2c(OC)c(OC[C@H](O)C(C)(C)O)ccc12 | – | 8.3% [at 25.6 µM] |
| COc1ccc(/C=N\NC(=O)O)cc1 | – | 11% [at 11.4 µM] |
| O=c1cnc2cnc(Nc3ccccc3)nc2n1Cc1cccs1 | – | -24.6% |
